# Experimental data as given in the supplement of paper PMC4466140.
# B1: unnamed (peptide)
# chain: PELAPKREAPKPPAN
# Molecular target: AgAbp1
# Experiment: SPOT peptide array binding signal intensity (averaged, normalized) (arbitrary units (background-subtracted, floor 0; scale differs between SH3 domains)); higher = stronger binding of the SH3 domain to the peptide
# Procedure, shortened: (§1)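 Detection of bound protein relied on anti-GST antibody, an HRP anti-mouse secondary and luminol, with imaging and quantification in Genespotter. The bound protein was GST-fused SH3 domains from four yeast species, incubated at 10 μg/ml overnight at 4°C in TBS-based blocking buffer on cellulose membranes carrying synthetic 15-mer peptides with cysteines replaced by serines. Binding signal is normalized, background-subtracted spot intensity averaged over replicates, in arbitrary units that differ between domains.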
row,Binder,SPOT peptide array binding signal intensity
1,B1,0.5

# Molecular target: AgBbc1
# Experiment: as above
# Procedure, shortened: as §1
row,Binder,SPOT peptide array binding signal intensity
1,B1,≤ 0

# Molecular target: AgBem1-D1
# Experiment: as above
# Procedure, shortened: as §1
row,Binder,SPOT peptide array binding signal intensity
1,B1,7.5

# Molecular target: AgBzz1-D1
# Experiment: as above
# Procedure, shortened: as §1
row,Binder,SPOT peptide array binding signal intensity
1,B1,34.5

# Molecular target: AgBzz1-D2
# Experiment: as above
# Procedure, shortened: as §1
row,Binder,SPOT peptide array binding signal intensity
1,B1,12

# Molecular target: AgCyk3
# Experiment: as above
# Procedure, shortened: as §1
row,Binder,SPOT peptide array binding signal intensity
1,B1,≤ 0

# Molecular target: AgFus1
# Experiment: as above
# Procedure, shortened: as §1
row,Binder,SPOT peptide array binding signal intensity
1,B1,0.5

# Molecular target: AgHof1
# Experiment: as above
# Procedure, shortened: as §1
row,Binder,SPOT peptide array binding signal intensity
1,B1,2.5

# Molecular target: AgHse1
# Experiment: as above
# Procedure, shortened: as §1
row,Binder,SPOT peptide array binding signal intensity
1,B1,≤ 0

# Molecular target: AgLsb1
# Experiment: as above
# Procedure, shortened: as §1
row,Binder,SPOT peptide array binding signal intensity
1,B1,≤ 0

# Molecular target: AgLsb4
# Experiment: as above
# Procedure, shortened: as §1
row,Binder,SPOT peptide array binding signal intensity
1,B1,≤ 0

# Molecular target: AgMyo5
# Experiment: as above
# Procedure, shortened: as §1
row,Binder,SPOT peptide array binding signal intensity
1,B1,560

# Molecular target: AgNbp2
# Experiment: as above
# Procedure, shortened: as §1
row,Binder,SPOT peptide array binding signal intensity
1,B1,564

# Molecular target: AgRvs167
# Experiment: as above
# Procedure, shortened: as §1
row,Binder,SPOT peptide array binding signal intensity
1,B1,2.83

# Molecular target: AgSho1
# Experiment: as above
# Procedure, shortened: as §1
row,Binder,SPOT peptide array binding signal intensity
1,B1,≤ 0

# Molecular target: AgSla1-D1-D2
# Experiment: as above
# Procedure, shortened: as §1
row,Binder,SPOT peptide array binding signal intensity
1,B1,≤ 0

# Molecular target: AgSla1-D3
# Experiment: as above
# Procedure, shortened: as §1
row,Binder,SPOT peptide array binding signal intensity
1,B1,3

# Molecular target: CaAbp1-D1
# Experiment: as above
# Procedure, shortened: as §1
row,Binder,SPOT peptide array binding signal intensity
1,B1,≤ 0

# Molecular target: CaAbp1-D2
# Experiment: as above
# Procedure, shortened: as §1
row,Binder,SPOT peptide array binding signal intensity
1,B1,3.5

# Molecular target: CaBbc1
# Experiment: as above
# Procedure, shortened: as §1
row,Binder,SPOT peptide array binding signal intensity
1,B1,73.2

# Molecular target: CaBem1-D1
# Experiment: as above
# Procedure, shortened: as §1
row,Binder,SPOT peptide array binding signal intensity
1,B1,1

# Molecular target: CaBzz1-D1
# Experiment: as above
# Procedure, shortened: as §1
row,Binder,SPOT peptide array binding signal intensity
1,B1,652

# Molecular target: CaBzz1-D2
# Experiment: as above
# Procedure, shortened: as §1
row,Binder,SPOT peptide array binding signal intensity
1,B1,265

# Molecular target: CaCyk3
# Experiment: as above
# Procedure, shortened: as §1
row,Binder,SPOT peptide array binding signal intensity
1,B1,≤ 0

# Molecular target: CaFus1
# Experiment: as above
# Procedure, shortened: as §1
row,Binder,SPOT peptide array binding signal intensity
1,B1,14

# Molecular target: CaHof1
# Experiment: as above
# Procedure, shortened: as §1
row,Binder,SPOT peptide array binding signal intensity
1,B1,≤ 0

# Molecular target: CaHse1
# Experiment: as above
# Procedure, shortened: as §1
row,Binder,SPOT peptide array binding signal intensity
1,B1,0.5

# Molecular target: CaLsb1
# Experiment: as above
# Procedure, shortened: as §1
row,Binder,SPOT peptide array binding signal intensity
1,B1,≤ 0

# Molecular target: CaLsb4
# Experiment: as above
# Procedure, shortened: as §1
row,Binder,SPOT peptide array binding signal intensity
1,B1,≤ 0

# Molecular target: CaMyo5
# Experiment: as above
# Procedure, shortened: as §1
row,Binder,SPOT peptide array binding signal intensity
1,B1,1.5

# Molecular target: CaNbp2
# Experiment: as above
# Procedure, shortened: as §1
row,Binder,SPOT peptide array binding signal intensity
1,B1,1020

# Molecular target: CaRvs167
# Experiment: as above
# Procedure, shortened: as §1
row,Binder,SPOT peptide array binding signal intensity
1,B1,0.667

# Molecular target: CaRvs167-3
# Experiment: as above
# Procedure, shortened: as §1
row,Binder,SPOT peptide array binding signal intensity
1,B1,≤ 0

# Molecular target: CaSho1
# Experiment: as above
# Procedure, shortened: as §1
row,Binder,SPOT peptide array binding signal intensity
1,B1,≤ 0

# Molecular target: CaSla1-D1-D2
# Experiment: as above
# Procedure, shortened: as §1
row,Binder,SPOT peptide array binding signal intensity
1,B1,≤ 0

# Molecular target: CaSla1-D3
# Experiment: as above
# Procedure, shortened: as §1
row,Binder,SPOT peptide array binding signal intensity
1,B1,1

# Molecular target: ScAbp1
# Experiment: as above
# Procedure, shortened: as §1
row,Binder,SPOT peptide array binding signal intensity
1,B1,1

# Molecular target: ScBbc1
# Experiment: as above
# Procedure, shortened: as §1
row,Binder,SPOT peptide array binding signal intensity
1,B1,17

# Molecular target: ScBem1-D1
# Experiment: as above
# Procedure, shortened: as §1
row,Binder,SPOT peptide array binding signal intensity
1,B1,≤ 0

# Molecular target: ScBzz1-D1
# Experiment: as above
# Procedure, shortened: as §1
row,Binder,SPOT peptide array binding signal intensity
1,B1,91

# Molecular target: ScBzz1-D2
# Experiment: as above
# Procedure, shortened: as §1
row,Binder,SPOT peptide array binding signal intensity
1,B1,10

# Molecular target: ScCyk3
# Experiment: as above
# Procedure, shortened: as §1
row,Binder,SPOT peptide array binding signal intensity
1,B1,≤ 0

# Molecular target: ScFus1
# Experiment: as above
# Procedure, shortened: as §1
row,Binder,SPOT peptide array binding signal intensity
1,B1,≤ 0

# Molecular target: ScHof1
# Experiment: as above
# Procedure, shortened: as §1
row,Binder,SPOT peptide array binding signal intensity
1,B1,≤ 0

# Molecular target: ScHse1
# Experiment: as above
# Procedure, shortened: as §1
row,Binder,SPOT peptide array binding signal intensity
1,B1,≤ 0

# Molecular target: ScLsb1
# Experiment: as above
# Procedure, shortened: as §1
row,Binder,SPOT peptide array binding signal intensity
1,B1,≤ 0

# Molecular target: ScLsb2
# Experiment: as above
# Procedure, shortened: as §1
row,Binder,SPOT peptide array binding signal intensity
1,B1,0.5

# Molecular target: ScLsb3
# Experiment: as above
# Procedure, shortened: as §1
row,Binder,SPOT peptide array binding signal intensity
1,B1,≤ 0

# Molecular target: ScLsb4
# Experiment: as above
# Procedure, shortened: as §1
row,Binder,SPOT peptide array binding signal intensity
1,B1,≤ 0

# Molecular target: ScMyo3
# Experiment: as above
# Procedure, shortened: as §1
row,Binder,SPOT peptide array binding signal intensity
1,B1,1310

# Molecular target: ScMyo5
# Experiment: as above
# Procedure, shortened: as §1
row,Binder,SPOT peptide array binding signal intensity
1,B1,906

# Molecular target: ScNbp2
# Experiment: as above
# Procedure, shortened: as §1
row,Binder,SPOT peptide array binding signal intensity
1,B1,1560

# Molecular target: ScPex13
# Experiment: as above
# Procedure, shortened: as §1
row,Binder,SPOT peptide array binding signal intensity
1,B1,5

# Molecular target: ScRvs167
# Experiment: as above
# Procedure, shortened: as §1
row,Binder,SPOT peptide array binding signal intensity
1,B1,≤ 0

# Molecular target: ScSho1
# Experiment: as above
# Procedure, shortened: as §1
row,Binder,SPOT peptide array binding signal intensity
1,B1,≤ 0

# Molecular target: ScSla1-D1-D2
# Experiment: as above
# Procedure, shortened: as §1
row,Binder,SPOT peptide array binding signal intensity
1,B1,≤ 0

# Molecular target: ScSla1-D3
# Experiment: as above
# Procedure, shortened: as §1
row,Binder,SPOT peptide array binding signal intensity
1,B1,4.5

# Molecular target: SpAbp1-D1
# Experiment: as above
# Procedure, shortened: as §1
row,Binder,SPOT peptide array binding signal intensity
1,B1,5

# Molecular target: SpBbc1
# Experiment: as above
# Procedure, shortened: as §1
row,Binder,SPOT peptide array binding signal intensity
1,B1,≤ 0

# Molecular target: SpBzz1-D1
# Experiment: as above
# Procedure, shortened: as §1
row,Binder,SPOT peptide array binding signal intensity
1,B1,9
